# Test results reported in PubChem BioAssay (NCI).
# About 83,000 compounds went through this panel and 20% of them were active in at least one assay; those are over-represented in the sample as a whole.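 Values shown are percent growth following 48 h exposure of cells in 96-well plates to a single concentration of compound; below 10 was considered active.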 Active and inactive are the calls of the source.
# Test system: A498 renal
# Assay: NCI-60 one-dose screen, 48 h (100 = growth as untreated, 0 = no growth, -100 = all killed)
# Conditions: 10 µM unless noted
# Protocol: Growth inhibition of the A498 human tumor cell line is measured as a screen for anti-cancer activity. Cells are grown in 96 well plates and exposed to the test compound for 48 hours. Compounds are tested at a single concentration, which is 10^-5 M for most compounds. The reported endpoint is percent growth (GI% or GIPRCNT), where numbers from 0 - 100% represent growth inhibition, and numbers from -100% - 0 represent cell death. For example, a value of 40 represents 60% growth inhibition. A value of 0 means no net growth occurred over the course of the experiment. A value of -40 indicates 40% of cells at the beginning of the experiment died by the end of the experiment. A value of -100 means all cells are dead at the end of the experiment.
# NCI-60 Human Tumor Cell Lines Screen was performed using the standard one-dose NCI protocol, which is described in more detail at https://dtp.cancer.gov/discovery_development/nci-60/default.htm.
# Compounds with GIPRCNT values below 10 were considered active. Activity score was based on GIPRCNT using the following formula: […]
# Score is 0 for GIPRCNT values of 100 or above, 50 for GIPRCNT values of 0, and 100 for GIPRCNT values of -100.
row,SMILES,growth
1,COc1cccc(-c2nn(-c3ccccc3)cc2-c2ccnc(NCCCNS(=O)(=O)c3ccccc3)c2)c1,42.3% (inactive)
2,CCCCC[C@H]1C/C=C2/C(=O)C(Cl)=C[C@@H]2C/C=C\CCCC(=O)O[C@@H](CCCCC)C/C=C2/C(=O)C(Cl)=C[C@@H]2C/C=C\CCCC(=O)O1,-77.4% (active)
3,COc1ccc(C(=O)c2ccc(C)cc2)c(OC)c1OC,70.1% (inactive)
4,N#CC1C(=N)Cc2ccccc2-c2ccccc21 (stereo not given),55.3% (inactive)
5,O=C1c2ccccc2NC(c2cn(-c3ccccc3)nc2-c2cccnc2)N1Cc1ccccc1 (stereo not given),92% (inactive)
6,C[C@H]1[C@H]2C3=CC[C@@H]4[C@@]5(C)C/C(=C/c6ccco6)C(=O)C(C)(C)[C@@H]5CC[C@@]4(C)[C@]3(C)CC[C@@]2(C(=O)N2CCOCC2)CC[C@@H]1C,94% (inactive)
7,OCC1OC(n2cnc3c(Cl)ncnc32)CC1O (stereo not given),106% (inactive)
8,O=C1NC(c2ccc(Cl)c(Cl)c2)=C/C1=C\c1ccccc1,105% (inactive)
9,O=c1c(CNc2ccc(S(=O)(=O)Nc3nccs3)cc2)coc2ccccc12,112% (inactive)
10,O=C1C(=O)c2ccccc2C(O)=C1CCCc1ccc(C2CCCCC2)cc1,56.7% (inactive)
11,C=C(C)[C@@H]1CC[C@]2(C(=O)N3CCN(CC)CC3)CC[C@]3(C)[C@H](CC[C@@H]4[C@@](C)(CCC(=O)N5CCN(CC)CC5)[C@H](C(=C)C)CC[C@]43C)[C@@H]12,92.6% (inactive)
12,CC(C)(C)c1ccc(OCCCCCCCN2CCNCC2)cc1,79.9% (inactive)
13,NC(=O)[C@@H]1CC2CCC1C2 (stereo not given in full),87.9% (inactive)
14,Cc1cccc(C)c1NCc1nc(-c2ccccc2)n[nH]1,100% (inactive)
15,Cc1cc(N2CCCC2)nc(N(CCNc2ccnc3cc(Cl)ccc23)Cc2ccco2)n1,26.9% (inactive)
16,CC(=O)O[C@H]1CC[C@@]2(C)C(=CC[C@@H]3[C@@H]2CC[C@]2(C)C(=O)N(O)C(=O)C[C@@H]32)C1,92.7% (inactive)
17,Cc1cc(N2CCOCC2)nc(N(CCCNc2ccnc3cc(Cl)ccc23)Cc2ccco2)n1,45.2% (inactive)
18,CC(C)(C)c1[nH]nc2c1C(c1cc3ccccc3[nH]c1=O)Nc1cc(C(=O)OCc3ccccc3)ccc1N2 (stereo not given),65% (inactive)
19,Cc1ccc2oc(=O)cc(-c3sc(N4CCCCC4)nc3-c3ccccc3)c2c1,109% (inactive)
20,Brc1ccc(Cn2nnnc2-c2ccn(-c3ccccc3)n2)cc1,52.5% (inactive)

row,SMILES,growth
1,O=C(/C(=C(\C(=O)c1ccccc1)c1ccccc1)c1ccccc1)c1ccccc1,79.9% (inactive)
2,COc1ccc(/C=C(\C#N)c2cc3ccccc3n2C(C)=O)cc1,78.3% (inactive)
3,O=c1[nH]c2c3ccncc3cc(-c3cccc(Cl)c3)c2c2cnccc12,50.2% (inactive)
4,Cc1cc(N2CCN(C)CC2)nc(N(CCNc2ccnc3cc(Cl)ccc23)Cc2ccco2)n1,73.4% (inactive)
5,CC(=O)O[C@H]1CC[C@]2(C)[C@H]3C(=O)C=C4[C@@H]5C[C@](C)(C(=O)N6CCCNCC6)CC[C@]5(C)CC[C@@]4(C)[C@]3(C)CC[C@H]2C1(C)C,74.1% (inactive)
6,N#C/C(=C\c1ccc(-c2ccc(Br)cc2)o1)c1nc(-c2ccco2)cs1,101% (inactive)
7,COc1ccc(NC(=S)N/N=C/c2ccccc2SSCCC(=O)OC[C@H]2O[C@H](O)[C@H](O)[C@@H](O)[C@@H]2O)cc1,93.4% (inactive)
8,COc1cc2nc(Cl)nc(Nc3cccc(C(=O)/C=C/c4ccc(Br)cc4)c3)c2cc1OC,85.4% (inactive)
9,COC(=O)[C@]12CC[C@@H](C)[C@H](C)[C@@H]1C1=CC[C@@H]3[C@@]4(C)C[C@@H](O)OC[C@](C)(C=O)C4C(=O)C[C@@]3(C)[C@]1(C)CC2 (stereo not given in full),-0.985% (active)
10,O=C(/C=C/c1cccc2ccccc12)Nc1ncc(Cc2ccccc2)s1,-10.8% (active)
11,COc1ccc(C2(Cl)c3ccccc3N(c3ccccc3)c3ccccc32)cc1,-26.5% (active)
12,C=C1C(=O)O[C@H]2[C@H]1CC/C(Cn1cc(-c3ccc(F)cc3)nn1)=C\CC[C@@]1(C)O[C@@H]21,27.4% (inactive)
13,O=C(NO)c1ccc(Cn2c(=O)n(CCc3ccc(O)cc3)c(=O)c3ccccc32)cc1,45.7% (inactive)
14,N#CC1c2ccccc2-c2ccccc2N1C(=O)c1ccccc1 (stereo not given),8.67% (active)
15,c1csc(-c2nc(-c3cc4ccccc4c(N4CCOCC4)n3)cs2)c1,86.2% (inactive)
16,NCCn1cc(-c2nc(-c3c[nH]c4ncccc34)cs2)c2cc(F)ccc21,91.4% (inactive)
17,CCNCCCn1c2c(c3ccc([N+](=O)[O-])cc3c1=O)C(=O)c1cc(OC)cnc1-2,-89.2% (active)
18,NC1=NN=C2N(N)C(=O)c3cnn(-c4ccccc4)c3N2c2nc(-c3ccccc3)cc(-c3ccccc3)c21,114% (inactive)
19,N#CC1=C(N)Oc2c(sc3c(F)cccc23)C1c1ccc(Cl)cc1 (stereo not given),46.6% (inactive)
20,NC(=O)NCC1CCCCC1,104% (inactive)
